Activity calls are given as the source filed them. No rule for the calls is given here.

The target in this test is Pantothenate synthetase (Mycobacterium tuberculosis (strain ATCC 25618 / H37Rv)) (UniProt P9WIL5). In words: Recombinant Mtb pantothenate synthetase (PanC) inhibitors, coupled enzyme, confirmatory (AID 375).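 Also: 0% = full reaction with vehicle and 100% = no enzyme background.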 The settings on record: coupled enzyme assay; at 10 µM, hits give high values.
Pantothenate synthetase (Mycobacterium tuberculosis (strain ATCC 25618 / H37Rv)), sequence (P9WIL5 whole entry, looked up): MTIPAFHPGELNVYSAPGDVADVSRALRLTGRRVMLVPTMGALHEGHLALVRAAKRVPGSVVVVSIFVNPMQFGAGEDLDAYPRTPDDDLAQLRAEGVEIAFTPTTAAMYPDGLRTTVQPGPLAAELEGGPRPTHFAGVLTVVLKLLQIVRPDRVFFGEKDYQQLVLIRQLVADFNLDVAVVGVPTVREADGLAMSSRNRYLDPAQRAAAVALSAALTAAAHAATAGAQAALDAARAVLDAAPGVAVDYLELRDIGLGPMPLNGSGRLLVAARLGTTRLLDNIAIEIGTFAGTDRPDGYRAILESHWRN
`Cc1ccc(-c2noc(CN3C(C)CCCC3C)n2)cc1` (stereo not given): the inhibition is 0% (inactive).

In the case of `COc1ccc(-c2ccc(-c3noc(-c4ccccc4OC)n3)c(OC)n2)cc1`, the inhibition is 0% (inactive).

With `COc1cc(C2C(C#N)=C(C)NC3=C2C(=O)CC(C)(C)C3)ccc1O` (stereo not given), the inhibition is 0% (inactive).

On to `COc1ccc(S(=O)(=O)N2CCN(Cc3ccc(Cl)cc3)CC2)cc1`, for which the inhibition is 0% (inactive).

Take `CCN(CC)c1ccc(NC(=O)c2[nH]c(C)c(C(C)=O)c2C)c(C)c1`: the inhibition was 0% (inactive).

Take `Cc1ncc([N+](=O)[O-])n1CCO`: the inhibition is 1% (inactive).

`Cc1c(C(=O)OCC(C)C)[nH]c2c1C(=O)CC(c1ccco1)C2` (stereo not given): the inhibition was 1% (inactive).

For the compound `Cc1ccc(C)c(C(=O)CC2(O)C(=O)Nc3ccccc32)c1` (stereo not given), the inhibition is 5% (inactive).

For the compound `COc1ccc(NC(=O)c2oc3ccccc3c2NC(=O)c2ccco2)cc1`, the inhibition was 0% (inactive).

For `COc1ccc2c(c1)[nH]c1c(=O)n(CC3CCCO3)cnc12` (stereo not given), the inhibition was 1% (inactive).

For the compound `CCNc1nc(N2CCOCC2)nc(N(c2ccccc2)c2ccccc2)n1`, the inhibition is 0% (inactive).

For `CC1(c2ccc(OC(F)F)cc2)NC(=O)N(CC(=O)Nc2ccc3c(c2)OCO3)C1=O` (stereo not given), the inhibition was 3% (inactive).

Consider `CN(C(=O)COc1cc(=O)n(C)c2ccccc12)c1ccc(Br)cc1`, for which the inhibition was 0% (inactive).

As to `N#CC1=C(N)SC(N)=C(C#N)C1c1ccc(C(F)(F)F)cc1`, the inhibition was 0% (inactive).

On to `CCOC(=O)CSc1nnc(NCC(=O)OC(C)C)c(=O)[nH]1`, for which the inhibition is 4% (inactive).

Consider `O=C(Cn1nc(-c2ccc3c(c2)OCCO3)ccc1=O)Nc1ccc(N2CCOCC2)cc1`, for which the inhibition was 0% (inactive).

Consider `CCc1cccc(NC(=O)Cn2cc3c(n2)CCCC3)c1`, for which the inhibition is 0% (inactive).

Regarding `CC1(C)CC(=O)c2cc(OCC(=O)NCCCN3CCN(c4ccccc4F)CC3)ccc2O1`, the inhibition is 0% (inactive).

For the compound `COCCn1c(NCc2ccc(C)cc2)nc2c1c(=O)[nH]c(=O)n2C`, the inhibition is 10% (inactive).

With `CN1[C@@H]2CC(OC(=O)[C@H](CO)c3ccccc3)C[C@H]1[C@@H]1O[C@@H]12` (stereo not given in full), the inhibition was 0% (inactive).

Regarding `COc1ccc(N2C(=O)C(Cl)=C(N3CCCC3)C2=O)cc1`, the inhibition is 0% (inactive).

With `Cc1ccc(S(=O)(=O)Cn2nnnc2C(C(C)C)N2CCN(C(=O)c3ccco3)CC2)cc1` (stereo not given), the inhibition was 0% (inactive).

For the compound `COc1ccc(Cl)cc1S(=O)(=O)N1CCN(c2ccc(F)cc2)CC1`, the inhibition is 0% (inactive).

Regarding `COC(=O)c1cc2oc(C)cc2n1CC(=O)Nc1ccc(C)c(C)c1`, the inhibition is 0% (inactive).

With `Cc1ccc(S(=O)(=O)N2CCOCC2)cc1C(=O)OCC(=O)N1CCc2ccccc2C1`, the inhibition is 0% (inactive).

Take `O=C(CSc1nnnn1-c1ccc2c(c1)OCO2)NCc1cccs1`: the inhibition is 0% (inactive).

Consider `Cc1cccc(-n2c(SCc3cc(=O)n4ccsc4n3)nc3ccccc32)c1`, for which the inhibition was 0% (inactive).

Turning to `CCc1nc(C)c(C#N)c2cc(OC)c(OC)cc12`, the inhibition was 0% (inactive).

With `O=C(NC1CCCC1)C1CC1c1ccccc1` (stereo not given), the inhibition is 0% (inactive).

Turning to `Cc1cc(C)c2ccc(N)nc2c1O`, the inhibition was 0% (inactive).

For the compound `CN(C)C(=O)CN(c1ccc(F)c(Cl)c1)S(C)(=O)=O`, the inhibition is 5% (inactive).

As to `COc1cc(-n2nc(C)c3c2OC(N)=C(C#N)C3c2ccccc2)c(Cl)c(Br)c1O` (stereo not given), the inhibition was 9% (inactive).

`COc1ccccc1NC(=O)N1CCCC1C(=O)NC1CCCCC1` (stereo not given): the inhibition was 0% (inactive).

With `Cc1cc(C)n(-c2cc(N3CCOCC3)nc(-c3ccccc3)n2)n1`, the inhibition is 2% (inactive).

`COc1cccc(NC(=O)CSc2nnc(Cc3cccn3C)n2-c2ccc(F)cc2)c1`: the inhibition is 4% (inactive).

Regarding `CCOc1ccc(C(CC(=O)O)NC(=O)c2ccco2)cc1OC` (stereo not given), the inhibition is 2% (inactive).

On to `CC1(C)CC(=O)c2cnc(NC(=O)CCc3ccccc3)nc2C1`, for which the inhibition was 0% (inactive).

On to `CCCSc1nnc(-c2ccccc2NC(=O)CC)c(=O)[nH]1`, for which the inhibition was 0% (inactive).

In the case of `CCn1c(Cc2ccccc2)nnc1SCC(=O)Nc1ccc(N2CCOCC2)c(Cl)c1`, the inhibition is 6% (inactive).

In the case of `O=C(NCc1ccc2c(c1)OCO2)c1ccc(NS(=O)(=O)c2ccc3c(c2)OCCO3)cc1`, the inhibition was 0% (inactive).

For the origin of these results see PubChem BioAssay.
